Screens as filed in PubChem BioAssay.
Only a selection was taken, and hits are over-represented in it overall.
Pf Dd2 growth: blocks in vitro growth of P. falciparum Dd2; Potency, µM (titrated, usually from 28.9 µM), inactives show top-dose activity, negative = inhibition, actives largely listed as inhibitors; AID 1347417; hit rate 4.3% among 120,000; P. falciparum Dd2 growth, SYBR Green, 72 h; active means well fitted inhibition curve with a large enough effect;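 further: plate controls were DMSO vehicle for no effect and reference drug for full effect; nearly all actives have a fitted effect of over 65% in size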
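Infected erythrocytes (Dd2, 0.3% parasitemia, 2.5% hematocrit final) are added to compound in RPMI-1640/Albumax II medium, grown 72 h at 37C in low oxygen, then lysed with saponin/Triton-X containing SYBR Green and read by fluorescence.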
Numbers without * were called inactive; i = inactive; [ ] = dose if it differs, or a comment. Potency means the concentration at half of the fitted maximal effect.

SMILES	Pf Dd2 growth
COc1cccc(CN2CCc3c(cc(C(=O)Nc4cccc(C)c4C)n3C)C2)c1	4.5µM*
CCOc1ccccc1CN1CCCCCNC(=O)CC1c1ccccc1 (stereo not given)	7.9µM*
CN(Cc1cccnc1)c1nc2c(c(=O)[nH]1)CCN(Cc1ccc3[nH]ccc3c1)CC2	40%[5.79 µM]
COc1ccc(CN2C(=O)c3oc4ccc(F)cc4c(=O)c3C2c2ccc(O)cc2)cc1 (stereo not given)	-12%
COc1ccc(C2Cn3nnc(-c4noc(C5(c6ccccc6)CC5)n4)c3CO2)cc1 (stereo not given)	-5%
COCCN1Cc2ccc(NCc3ccccc3)nc2C(C)(C(=O)NCc2ccccc2)C1 (stereo not given)	-26%
O=c1[nH]c(C2CCCN(Cc3ccc(C(F)(F)F)cc3)C2)nn1-c1ccccc1 (stereo not given)	-20%
